The sample as a whole holds a higher share of hits than the screen did.
12-LOX inh: blocks human arachidonate 12S-lipoxygenase; purified 12hLO, xylenol orange hydroperoxide absorbance; AID 1671190; P18054; 1.1% of 580,000 active; Potency, µM (doses to about 108 µM), for the others: at the highest dose activity change, negative = inhibition, most hits filed as inhibitors; also: potency is read from the fitted curve at half-maximal effect
Target sequence (P18054 whole entry, looked up): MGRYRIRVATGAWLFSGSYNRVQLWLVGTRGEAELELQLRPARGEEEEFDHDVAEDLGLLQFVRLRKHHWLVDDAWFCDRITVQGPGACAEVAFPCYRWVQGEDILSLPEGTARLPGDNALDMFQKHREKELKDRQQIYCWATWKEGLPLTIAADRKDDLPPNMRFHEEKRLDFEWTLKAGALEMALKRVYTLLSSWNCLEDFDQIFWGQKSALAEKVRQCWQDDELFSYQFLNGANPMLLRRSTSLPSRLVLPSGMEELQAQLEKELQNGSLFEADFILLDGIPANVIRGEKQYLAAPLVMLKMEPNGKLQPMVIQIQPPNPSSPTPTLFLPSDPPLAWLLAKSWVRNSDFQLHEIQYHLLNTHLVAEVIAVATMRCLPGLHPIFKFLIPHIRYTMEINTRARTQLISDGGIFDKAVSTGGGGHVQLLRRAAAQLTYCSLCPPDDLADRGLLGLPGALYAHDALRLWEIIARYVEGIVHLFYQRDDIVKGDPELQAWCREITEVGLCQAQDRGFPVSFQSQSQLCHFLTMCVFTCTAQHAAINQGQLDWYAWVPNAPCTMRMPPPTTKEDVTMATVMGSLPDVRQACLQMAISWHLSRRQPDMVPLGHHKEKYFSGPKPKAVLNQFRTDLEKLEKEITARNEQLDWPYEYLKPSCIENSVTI
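Purified human 12hLO (150 nM final) in 25 mM Hepes, 0.01% Triton X-100, pH 7.0 was preincubated 15 min at room temperature with compound. Then 40 uM arachidonic acid was added, 30 min. Hydroperoxide was read by Fe-XO absorbance ratio 573/405 nm.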
TDP1 cell noCPT: qHTS for Inhibitors of human tyrosyl-DNA phosphodiesterase 1 (TDP1): qHTS in cells in absence of CPT. DT40 Tdp1-/- hTDP1 cells, no CPT, ATP luminescence, 48 h. Potency, µM (highest dose often 46.2 µM), inactives show at the top dose activity change, negative = growth inhibition, most hits filed as inhibitors. 15% of 420,000 active. AID 686978, 2013; also: potency is read from the fitted curve at half-maximal effect; nearly all actives have a fitted effect of over 55% in size
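Camptothecin absent (DMSO only). Human TDP1-complemented DT40 knockout cells, 400 cells/well, 37 °C for minimum 48 hr; ATP measured via CellTiter-Glo, 30 min dark incubation, luminescence.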
HT1080-NT tox: kills 2HG-producing HT-1080-NT fibrosarcoma cells; 1.6% of 360,000 active; HT-1080-NT fibrosarcoma viability, CellTiter-Glo ATP luminescence, 48 h; Potency, µM (series often up to 46.1 µM), for the others: at the top dose activity, negative = less viability, usual class: cytotoxic;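 also: NT is the 2HG producing partner of a matched IDH1 knockdown line; potency is read from the fitted curve at half-maximal effect; 0% = DMSO-treated cells and -100% = media-only wells without cells; nearly all actives have a fitted effect of over 55% in size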
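Read-out is CellTiter-Glo luminescence after 10 minutes at room temperature, following 48 hours' compound treatment of HT-1080-NT cells (750 cells/well, RPMI, 5% FBS, 37 degrees C).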
IL-1B inflam inh: inflammasome signaling inhibition, IL-1 beta readout | THP-1 LPS/ATP IL-1B secretion, AlphaLISA, 16 h; stronger effect = lower value | 4.7% of 360,000 active | activity change, % at 57.5 µM; in the data active = activity change below about -50%; inconclusive = mostly about -30% to -49%
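Secreted IL-1B measured by AlphaLISA bead assay after 16 h compound exposure of THP-1 cells; compounds (final up to 57.5 uM) added 1 h before LPS (250 ng/mL) and ATP (1.25 mM) stimulation; lower signal means less secretion.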
HT1080 IDH1KD tx: kills HT-1080 cells with IDH1 knockdown; HT-1080 IDH1 knockdown viability, ATP luminescence, 48 h; Potency, µM (highest dose often 46.1 µM), for the others: at the top dose activity, negative = toxicity, actives largely listed as cytotoxic; 2% of 360,000 active; AID 686971;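 also: potency is read from the fitted curve at half-maximal effect; 0% = DMSO wells and -100% = cell-free medium wells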
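In this qHTS, HT-1080 cells depleted of IDH1 are exposed for 48 h at 37 °C to compound titrations. Toxicity is scored from CellTiter-Glo luminescence, with DMSO as full viability and medium alone as none.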
TDP1 cell CPT: growth inhibition of DT40 Tdp1-/-;hTDP1 cells with camptothecin (screen for TDP1 inhibitors) | chicken DT40 Tdp1-/-;hTDP1 cells + 20 nM CPT, ATP luminescence, 48 h | Potency, µM (titrated, usually from 46.2 µM), without a hit: at the highest dose activity change, negative = growth inhibition, hits mostly inhibitors | 12% of 420,000 active; also: potency is read from the fitted curve at half-maximal effect; nearly all actives have a fitted effect of over 55% in size
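Chicken DT40 Tdp1-/- cells stably complemented with human TDP1 were seeded at 400 cells/well in medium containing 20 nM camptothecin, exposed to pin-transferred compounds, and grown at 37 °C for at least 48 hr. Viability was read as ATP luminescence.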
* marks the source's active call; other numbers are inactive results; ? = inconclusive; / = no result given; [ ] = remark or other dose. Unless noted, calls follow the shape of the dose curve; as a rule, active = well fitted curve in the direction sought with a large enough effect; inconclusive = small, poorly fitted or top-dose-only effect, or another doubt; inactive = no such curve, though single readings can be large; an effect the other way counts as inactive or inconclusive. Unless noted, % is scaled to controls: 0 for no effect and ±100 for the full control effect.

SMILES | 12-LOX inh | TDP1 cell noCPT | HT1080-NT tox | IL-1B inflam inh | HT1080 IDH1KD tx | TDP1 cell CPT
COC(=O)Nc1sc2c(c1C(N)=O)CCC(C)C2 (configuration not stated) | 41% | -3% | 17% | -2 | 15% | -4%
COc1cc2c(cc1OC)-c1cc(Nc3ccc4c(c3)OCCO4)nc(=O)n1CC2 | 18% | ? | -12% | -70* | -2% | -30%
COc1cc(C(C)=O)ccc1COc1ccc(C(=O)OCc2ccc(Br)cc2)cc1OC | -35% | / | / | / | / | /
CCCCn1cnc2c1c(=O)n(CC(=O)Nc1cccc(F)c1)c(=O)n2CC(C)C | 5% | / | / | / | / | /
CC(=O)N1CC(=O)N=C1SCC(=O)Nc1nc(C)c(-c2ccccc2)s1 | 0% | 3.3µM* | ? | -77* | ? | 2.9µM*
CC(=O)N1CCC(CC(=O)N[C@@H]2CN(C)C[C@H]2CN(C)C)CC1 | 73% | / | / | / | / | /
CC1CCCN(C(C(=O)NC2CCCCC2)c2cc3c(cc2[N+](=O)[O-])OCO3)C1 (configuration not stated) | -25% | ? | -5% | -59* | -5% | ?
Cc1nn2c(=O)cc(COC(=O)c3cccc(NC(=O)c4ccc(F)cc4)c3)nc2s1 | -14% | 10µM* | / | / | / | 12µM*
CNc1ccc2ncc(-c3ccc(OC)c(OC)c3)n2n1 | -3% | 2.1µM* | 18µM* | -66* | ? | 2.6µM*
O=C(Nc1ccc(N2CCN(C(=O)c3ccco3)CC2)c(Cl)c1)c1cc2ccccc2o1 | 4% | 8.2µM* | ? | -105* | 15µM* | 4.1µM*
CC(C)(N)c1ccc(-c2nc3ccccc3nc2-c2ccccc2)cc1 | -4%[57.4 µM] | / | / | / | / | /
CC(CNC(=O)c1ccc(C#N)cc1)N1CCCC1 (configuration not stated) | -25% | / | / | / | / | /
Cc1ccc(OCC(=O)NCCC2CCN(C(=O)Nc3cc(F)cc(F)c3)CC2)cc1 | 7% | / | / | / | / | /
O=c1c2ccccc2c(-c2cccc(C(F)(F)F)c2)nn1-c1ccccc1 | 149% | ? | -1% | -13 | -17% | ?
O=C(N/N=C/c1ccccn1)c1ccncc1 | 5% | 11% | -2% | -2 | -7% | 2%
COC(=O)c1cccc(COC(=O)C23CC4CC(CC(O)(C4)C2)C3)c1 | -14% | / | / | / | / | /
Cn1nc(C(=O)N2CCC3(CC2)N=C(c2ccccc2)NO3)c2ccccc21 | 59% | / | / | / | / | /
COc1ccc2[nH]cc(CCNc3ncnc4ccc(-c5c(C)noc5C)cc34)c2c1 | -9% | ? | / | / | / | ?
Cc1ccc(Cl)cc1NC(=O)c1sc(-n2nc(C)c(Cc3ccc4c(c3)OCO4)c2C)nc1C | 0% | 2.9µM* | / | / | / | ?
Cc1ccc(C2Cn3nnc(C(=O)N4CCC(C(=O)NCc5cc(F)cc(F)c5)CC4)c3CO2)cc1 (configuration not stated) | -2% | / | / | / | / | /
COc1ccc(-c2coc(CCC(=O)N3CCN(c4cc(C)ccc4C)CC3)n2)cc1 | 20µM* | ? | 5% | 40 | 7% | ?
OC(COC(c1ccc(F)cc1)c1ccc(F)cc1)CN1CCc2ccccc2C1 (configuration not stated) | 2% | ? | -2% | -72* | -13% | ?
Cc1cc(-c2nnc3n2N=C(c2ccccc2Br)CS3)n[nH]1 | ? | ? | -14% | / | -6% | 7%
CCCCc1ccc(NC(=S)NCCc2ccc(Cl)cc2)cc1 | 32µM* | / | / | / | / | /
